# Data taken from PubChem BioAssay.
# Active and inactive are the calls of the source.
# Legend:
# [1] = optical density shifts of acrAB sulA E. coli – strain DRC41, OD650, 48 h, E. coli filamentation inducer project, primary screen (AID 1152); details: higher = more signal, called active from +8 up or from −8 down;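 note: E. coli MC1000 strain DRC41 lacking acrAB efflux pump and sulA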
# [2] = probe aLefty1 binding on compound microarray – biochemical, small-molecule microarray, 635/667 nm fluorescence, primary screen (AID 1153); details: higher = more signal;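 note: score merges spot fluorescence with signal-to-noise ratio from the scanned slide images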
# [3] = plasmodial surface anion channel blockers, osmotic lysis – cell-based, P. falciparum Indochina, OD700, 1 h, primary screen (AID 1154); details: P. falciparum Indochina infected RBC osmotic lysis, higher = more signal, called active from +8 up or from −8 down
# [4] = plasmodial surface anion channel blockers, osmotic lysis – cell-based, P. falciparum Indochina, OD700, 2 h, primary screen (AID 1155);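 note: lysis reports solute entry through the parasite surface anion channel PSAC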; details: P. falciparum Indochina infected erythrocytes, higher = more signal, called active from +8 up or from −8 down
# [5] = changes in parasitized red cell lysis, either direction – P. falciparum Indochina, OD700, 3 h, PSAC antagonist project, primary screen (AID 1156); details: P. falciparum-infected erythrocytes, osmotic lysis, higher = more signal, called active from +8 up or from −8 down
# [6] = plasmodial surface anion channel blockers, osmotic lysis – cell-based, P. falciparum Indochina, OD700, 18 h, primary screen (AID 1157); details: P. falciparum Indochina infected erythrocytes, osmotic lysis OD700, 18 h; higher = more signal, called active from +8 up or from −8 down
# [7] = S6 kinase pathway phospho-S6 level changes – cell-based, A549, cytoblot, luminescence, serum-stimulated, primary screen (AID 1158); details: 5 h, higher = more signal;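 note: serum-stimulated A549 lung adenocarcinoma cells; signal is phosphorylated S6 detected by cytoblot immunostaining with HRP secondary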
# [8] = target: NADPH oxidase 2 (Homo sapiens) (UniProt P04839); assay: compounds shifting NOX2 Amplex Red fluorescence – cell-based, HEK293-NOX2, PMA-stimulated, NOX inhibitor project, primary screen (AID 1159); details: 45 min, higher = more signal, called active from +8 up or from −8 down; note: test concentration not given here
# [9] = target: NADPH oxidase 4 (Homo sapiens) (UniProt Q9NPH5); assay: compounds shifting NOX4 Amplex Red fluorescence – cell-based, HEK293-NOX4, tetracycline-induced, NOX inhibitor project, primary screen (AID 1160); details: HEK293-NOX4, Amplex Red H2O2 fluorescence, 45 min; higher = more signal, called active from +8 up or from −8 down
# [10] = target: NADPH oxidase 5 (Homo sapiens) (UniProt Q96PH1); assay: compounds shifting NOX5 Amplex Red fluorescence – cell-based, HEK293-NOX5, NOX inhibitor project, primary screen (AID 1161); details: HEK293-NOX5, ionomycin, 45 min, higher = more signal
# NADPH oxidase 5 (Homo sapiens), sequence (Q96PH1 whole entry, looked up): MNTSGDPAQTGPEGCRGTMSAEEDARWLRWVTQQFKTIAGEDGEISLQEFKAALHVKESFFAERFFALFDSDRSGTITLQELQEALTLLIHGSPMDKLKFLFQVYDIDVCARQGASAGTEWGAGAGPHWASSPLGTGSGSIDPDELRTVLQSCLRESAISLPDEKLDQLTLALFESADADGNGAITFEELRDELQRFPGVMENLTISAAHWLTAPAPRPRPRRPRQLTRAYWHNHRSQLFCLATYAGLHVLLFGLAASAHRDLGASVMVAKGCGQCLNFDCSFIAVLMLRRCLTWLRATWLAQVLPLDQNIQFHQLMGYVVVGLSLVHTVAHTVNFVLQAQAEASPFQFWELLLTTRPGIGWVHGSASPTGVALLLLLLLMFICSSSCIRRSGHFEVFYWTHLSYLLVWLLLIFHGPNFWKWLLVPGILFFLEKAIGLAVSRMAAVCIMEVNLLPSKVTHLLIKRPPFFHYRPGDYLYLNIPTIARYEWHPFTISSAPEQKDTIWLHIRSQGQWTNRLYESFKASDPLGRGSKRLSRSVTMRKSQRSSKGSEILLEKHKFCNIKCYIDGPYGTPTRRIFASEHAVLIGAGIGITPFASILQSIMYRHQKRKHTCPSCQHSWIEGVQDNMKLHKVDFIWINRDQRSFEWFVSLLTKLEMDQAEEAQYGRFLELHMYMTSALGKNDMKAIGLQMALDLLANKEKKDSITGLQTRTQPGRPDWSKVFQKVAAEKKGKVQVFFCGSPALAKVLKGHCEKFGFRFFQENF
# NADPH oxidase 2 (Homo sapiens), sequence (P04839 whole entry, looked up): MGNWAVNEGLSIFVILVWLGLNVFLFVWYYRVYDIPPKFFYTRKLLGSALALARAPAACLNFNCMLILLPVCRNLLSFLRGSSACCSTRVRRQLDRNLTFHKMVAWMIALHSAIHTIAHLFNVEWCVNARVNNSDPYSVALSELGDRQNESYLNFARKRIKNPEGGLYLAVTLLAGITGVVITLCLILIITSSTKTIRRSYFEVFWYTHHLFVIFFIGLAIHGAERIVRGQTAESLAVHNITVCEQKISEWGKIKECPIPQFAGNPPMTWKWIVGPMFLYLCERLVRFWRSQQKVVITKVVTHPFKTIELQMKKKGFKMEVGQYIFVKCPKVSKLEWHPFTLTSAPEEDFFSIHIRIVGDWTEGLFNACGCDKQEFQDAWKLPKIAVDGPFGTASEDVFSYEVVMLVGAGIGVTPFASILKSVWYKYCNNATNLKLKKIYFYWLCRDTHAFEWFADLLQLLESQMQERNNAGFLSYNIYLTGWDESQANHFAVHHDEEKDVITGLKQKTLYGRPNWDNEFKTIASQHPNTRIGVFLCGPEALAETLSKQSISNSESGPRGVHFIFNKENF
# NADPH oxidase 4 (Homo sapiens), sequence (Q9NPH5 whole entry, looked up): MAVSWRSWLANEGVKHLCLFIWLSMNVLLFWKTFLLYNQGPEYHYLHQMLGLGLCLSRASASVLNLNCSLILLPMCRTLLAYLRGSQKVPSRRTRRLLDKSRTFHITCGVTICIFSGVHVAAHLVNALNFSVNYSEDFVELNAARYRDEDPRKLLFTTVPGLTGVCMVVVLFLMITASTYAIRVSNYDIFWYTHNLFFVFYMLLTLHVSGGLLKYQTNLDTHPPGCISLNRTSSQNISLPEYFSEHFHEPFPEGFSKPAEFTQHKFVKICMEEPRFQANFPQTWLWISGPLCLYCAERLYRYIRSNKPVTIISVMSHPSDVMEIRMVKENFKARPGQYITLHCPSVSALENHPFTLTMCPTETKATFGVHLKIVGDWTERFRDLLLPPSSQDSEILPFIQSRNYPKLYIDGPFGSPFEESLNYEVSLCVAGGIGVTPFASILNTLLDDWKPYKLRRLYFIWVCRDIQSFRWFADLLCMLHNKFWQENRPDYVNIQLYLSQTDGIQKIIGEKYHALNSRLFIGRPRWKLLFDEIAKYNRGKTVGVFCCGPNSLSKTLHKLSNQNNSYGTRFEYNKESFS
SMILES,z-score [1],composite z-score [2],z-score [3],z-score [4],z-score [5],z-score [6],z-score [7],z-score [8],z-score [9],z-score [10]
[N-]=[N+]=NCc1ccccc1[C@H]1OC(c2ccc(OCCCO)cc2)=N[C@@]1(Cc1ccccc1N=[N+]=[N-])C(=O)NCC(O)CO (stereo not given in full),-0.502 (inactive),0.54,27.6 (active),21 (active),1.37 (inactive),2.09 (inactive),-0.48,-3.08 (inactive),-0.592 (inactive),-1.71
O=C(c1ccccc1)N1C(=O)[C@]2(Cc3ccccc31)N=C(c1ccc(OCCCO)cc1)O[C@@H]2c1ccccc1,-0.857 (inactive),0.297,21.9 (active),8.53 (active),0.0521 (inactive),1.35 (inactive),-0.203,0.491 (inactive),-0.703 (inactive),-1.77
COCCOC(=O)N1C(=O)[C@@]2(c3cc(C#CC4=CCCCC4)ccc31)[C@H](c1ccccc1OCCO)N1[C@H](c3ccccc3)[C@H](c3ccccc3)OC(=O)[C@H]1[C@@H]2C(=O)NC[C@H](O)c1ccccc1,-0.801 (inactive),0.457,1.34 (inactive),2.19 (inactive),-1.61 (inactive),0.703 (inactive),-0.0585,1.79 (inactive),0.529 (inactive),1.81
CCOC(=O)C[C@H]1[C@H](OC(=O)c2ccccc2-c2ccccc2)[C@@H](NC(=O)c2ccc3ccccc3c2)c2cc(OCCCO)ccc2N1C(=O)c1ccccc1,0.142 (inactive),-0.152,1.05 (inactive),0.844 (inactive),0.652 (inactive),0.23 (inactive),-0.0193,0.595 (inactive),0.89 (inactive),1.53
C=C(/C(=C/C[C@H](OC(=O)c1ccncc1)c1ccc(CO)o1)c1cnc2ccccc2c1)C(C)C,-0.833 (inactive),0.0844,6.75 (inactive),1.37 (inactive),1.47 (inactive),0.528 (inactive),-0.702,1.42 (inactive),0.0654 (inactive),-0.415
COCC(=C=CC[C@H](O)c1ccccc1OCCO)C[C@H](O)c1ccccn1,0.769 (inactive),-0.224,3.61 (inactive),1.12 (inactive),1.74 (inactive),0.382 (inactive),0.658,0.251 (inactive),-0.831 (inactive),-0.926
C=CCN1Cc2ccccc2[C@@H]2OC(c3ccc(OCCCO)cc3)=N[C@]2(CC=C)C1=O,0.408 (inactive),1.49,22.5 (active),7.24 (inactive),5.55 (inactive),1.33 (inactive),-0.218,-1.98 (inactive),0.452 (inactive),1.03
Cc1ccc(S[C@]2(C(=O)NCC(F)(F)F)CC(=O)N(Cc3cc(C(F)(F)F)cc(C(F)(F)F)c3)[C@@H]2c2ccc(CO)cc2I)cc1,0.168 (inactive),-0.563,1.71 (inactive),-0.0111 (inactive),1.12 (inactive),0.449 (inactive),0.837,1.63 (inactive),-2.46 (inactive),-1.28
CCCCC(CC)C(O)C1C=CC2C(=O)N(c3ccccc3)C(=O)C2N1Nc1ccccc1F (stereo not given),0.351 (inactive),-0.0576,0.741 (inactive),-0.686 (inactive),-0.42 (inactive),-1.57 (inactive),0.434,-0.157 (inactive),0.143 (inactive),1.01
COCCOC(=O)N1C(=O)[C@@]2(c3cc(C#CC4(O)CCCCCC4)ccc31)[C@H](C(=O)Nc1nc3ccccc3s1)[C@H]1C(=O)O[C@H](c3ccccc3)[C@H](c3ccccc3)N1[C@@H]2c1ccc(O)cc1,0.0662 (inactive),0.219,0.4 (inactive),0.925 (inactive),-0.186 (inactive),1.47 (inactive),-0.335,1.01 (inactive),0.286 (inactive),0.785
C=CC[C@]1(C(=O)N2CCOCC2)COC(c2ccc(OCCCO)cc2)=N1,0.323 (inactive),0.43,5.33 (inactive),0.2 (inactive),0.638 (inactive),0.301 (inactive),0.0334,-2.25 (inactive),-0.335 (inactive),-0.859
COCCOC(=O)N1C(=O)[C@@]2(c3cc(C#CC4=CCCCC4)ccc31)[C@H](C(=O)Nc1nc3ccccc3s1)[C@H]1C(=O)O[C@H](c3ccccc3)[C@H](c3ccccc3)N1[C@@H]2c1ccc(O)cc1,-0.61 (inactive),0.103,0.141 (inactive),0.524 (inactive),-0.0845 (inactive),1.2 (inactive),-0.123,0.843 (inactive),-0.44 (inactive),0.759
C#Cc1cc2ccccc2oc1=O,-1.44 (inactive),0.228,3.02 (inactive),0.858 (inactive),0.898 (inactive),0.656 (inactive),-0.668,0.0724 (inactive),-1.35 (inactive),-0.807
Cc1ccc(NN2C(C(O)c3c(F)cccc3Cl)C=CC3C(=O)N(C4CCCCC4)C(=O)C32)cc1 (stereo not given),0.0905 (inactive),0.23,12.9 (active),1.86 (inactive),2.45 (inactive),0.902 (inactive),-0.319,-1.41 (inactive),-0.336 (inactive),-1.67
CCCC[C@@H](O)C1=C(COC)C[C@H]2C(=O)N(Cc3ccccc3)C(=O)[C@H]2[C@H]1CO,0.878 (inactive),-0.103,1.83 (inactive),-0.384 (inactive),-0.157 (inactive),0.133 (inactive),0.304,-0.725 (inactive),0.282 (inactive),0.373
COc1cc2c(cc1O)C(C1CC1)N(Cc1cccc(OC(F)(F)F)c1)CC2 (stereo not given),-0.933 (inactive),-0.105,2.92 (inactive),0.325 (inactive),-0.222 (inactive),0.032 (inactive),-0.759,-5.01 (inactive),-2.98 (inactive),-4.25
